Experimental data from PubChem BioAssay AID1159580 (chemical genetic matrix, 2015).
Where “and” joins values, the source holds several entries; their conditions need not be identical. Identical values can stand only once. Hit rate of the full screen: of about 5,500 compounds, about 2,000 (36%) were called active. Inconclusive results (about 18%) are left out. No stated cut-off is given here; in the data, active means normalized growth mostly below about 0.91 (no sharp cut-off); inconclusive means no clear call, values can overlap the other calls; inactive means mostly above about 0.92. The list shows a part of the results.

Assay: chemical genetic growth profiling, strain panel (AID 1159580);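 further: tested at 20 µM; growth read once vehicle control cultures reached saturation at 30 °C; 1 = growth at the plate median or of vehicle wells; lower values mean less growth of the strain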
Settings: growth OD

Measured: normalized growth

CN/C(=C\[N+](=O)[O-])NCCSCc1ccc(CN(C)C)o1
inactive: S. cerevisiae deletion strains, locus YKL009W, strain mrt4, active compounds read low 1.02 | S. cerevisiae deletion strains, locus YKL068W, active compounds read low 0.999 | S. cerevisiae deletion strains, locus YKL085W, strain MDH1 (second series), active compounds read low 1.01 | S. cerevisiae deletion strains, locus YKL085W, strain MDH1, active compounds read low 1.01 | S. cerevisiae deletion strains, locus YKL160W, strain elf1, active compounds read low 0.988 | S. cerevisiae deletion strains, locus YKL190W, strain CNB1, active compounds read low 1.01 | S. cerevisiae deletion strains, locus YKR001C, strain vps1, active compounds read low 0.993 | S. cerevisiae deletion strains, locus YKR026C, strain gcn3, active compounds read low 1 | S. cerevisiae deletion strains, locus YKR091W, strain srl3, active compounds read low 0.988 | S. cerevisiae deletion strains, locus YLL001W, strain dnm1, active compounds read low 0.989 | S. cerevisiae deletion strains, locus YLL026W, active compounds read low 0.992 | S. cerevisiae deletion strains, locus YLL041C, strain sdh2, active compounds read low 0.979 | S. cerevisiae deletion strains, locus YLR027C, strain aat2, active compounds read low 0.989 | S. cerevisiae deletion strains, locus YLR039C, strain RIC1, active compounds read low 1.05 | S. cerevisiae deletion strains, locus YLR058C, strain SHM2, active compounds read low 1.03 | S. cerevisiae deletion strains, locus YLR102C, strain apc9, active compounds read low 0.977 | S. cerevisiae deletion strains, locus YLR113W, strain HOG1, active compounds read low 0.996 | S. cerevisiae deletion strains, locus YLR221C, strain rsa3, active compounds read low 0.993 | S. cerevisiae deletion strains, locus YLR258W, strain gsy2, active compounds read low 0.99 | S. cerevisiae deletion strains, locus YLR262C, strain YPT6 (second series), active compounds read low 0.972 | S. cerevisiae deletion strains, locus YLR262C, strain YPT6, active compounds read low 1.11 | S. cerevisiae deletion strains, locus YLR268W, strain sec22, active compounds read low 0.997 | S. cerevisiae deletion strains, locus YLR320W, strain mms22, active compounds read low 0.99 | S. cerevisiae deletion strains, locus YLR330W, strain CHS5, active compounds read low 1.01 | S. cerevisiae deletion strains, locus YLR342W, strain FKS1 (second series), active compounds read low 1.01 | S. cerevisiae deletion strains, locus YLR342W, strain FKS1, active compounds read low 0.969 | S. cerevisiae deletion strains, locus YLR357W, strain rsc2, active compounds read low 0.908 | S. cerevisiae deletion strains, locus YLR370C, strain arc18, active compounds read low 0.982 | S. cerevisiae deletion strains, locus YLR371W, strain rom2, active compounds read low 0.983 | S. cerevisiae deletion strains, locus YLR384C, strain iki3, active compounds read low 0.989 | S. cerevisiae deletion strains, locus YLR418C, strain cdc73, active compounds read low 0.994 | S. cerevisiae deletion strains, locus YML016C, strain PPZ1, active compounds read low 1.02 | S. cerevisiae deletion strains, locus YML032C, strain rad52, active compounds read low 0.977 | S. cerevisiae deletion strains, locus YML120C, strain ndi1, active compounds read low 0.981 | S. cerevisiae deletion strains, locus YML124C, strain tub3, active compounds read low 0.991 | S. cerevisiae deletion strains, locus YMR058W, strain fet3, active compounds read low 0.979 | S. cerevisiae deletion strains, locus YMR078C, strain ctf18, active compounds read low 0.987 | S. cerevisiae deletion strains, locus YMR125W, strain sto1, active compounds read low 0.982 | S. cerevisiae deletion strains, locus YMR129W, active compounds read low 0.995 | S. cerevisiae deletion strains, locus YMR205C, strain PFK2, active compounds read low 0.976 | S. cerevisiae deletion strains, locus YMR223W, strain ubp8, active compounds read low 0.996 | S. cerevisiae deletion strains, locus YMR231W, strain pep5, active compounds read low 0.997 | S. cerevisiae deletion strains, locus YMR263W, strain SAP30, active compounds read low 1.04 and 1 | S. cerevisiae deletion strains, locus YMR307W, strain GAS1, active compounds read low 1.07 and 1.03 | S. cerevisiae deletion strains, locus YNL067W, strain RPL9B, active compounds read low 1.04 | S. cerevisiae deletion strains, locus YNL071W, strain lat1, active compounds read low 0.987 | S. cerevisiae deletion strains, locus YNL128W, strain TEP1, active compounds read low 1.02 | S. cerevisiae deletion strains, locus YNL153C, strain GIM3, active compounds read low 1.01 | S. cerevisiae deletion strains, locus YNL175C, strain NOP13, active compounds read low 0.997 | S. cerevisiae deletion strains, locus YNL183C, strain NPR1, active compounds read low 0.944 | S. cerevisiae deletion strains, locus YNL197C, strain WHI3, active compounds read low 1.01 | S. cerevisiae deletion strains, locus YNL209W, strain ssb2, active compounds read low 0.994 | S. cerevisiae deletion strains, locus YNL224C, strain SQS1, active compounds read low 0.998 | S. cerevisiae deletion strains, locus YNL233W, strain BNI4, active compounds read low 1.03 | S. cerevisiae deletion strains, locus YNL248C, strain rpa49, active compounds read low 0.98 | S. cerevisiae deletion strains, locus YNL250W, strain rad50, active compounds read low 0.982 | S. cerevisiae deletion strains, locus YNL271C, strain bni1, active compounds read low 0.974 | S. cerevisiae deletion strains, locus YNL298W, strain CLA4, active compounds read low 1 | S. cerevisiae deletion strains, locus YNL307C, strain MCK1, active compounds read low 0.986 | S. cerevisiae deletion strains, locus YNL322C, strain KRE1 (second series), active compounds read low 0.96 | S. cerevisiae deletion strains, locus YNL322C, strain KRE1, active compounds read low 1.01 | S. cerevisiae deletion strains, locus YNR049C, strain mso1, active compounds read low 0.988 | S. cerevisiae deletion strains, locus YNR052C, strain pop2, active compounds read low 0.984 | S. cerevisiae deletion strains, locus YOL006C, strain TOP1, active compounds read low 1.13 | S. cerevisiae deletion strains, locus YOL012C, strain htz1 1.11 | S. cerevisiae deletion strains, locus YOL147C, strain pex11, active compounds read low 0.99 | S. cerevisiae deletion strains, locus YOR001W, strain rrp6, active compounds read low 0.982 | S. cerevisiae deletion strains, locus YOR061W, strain CKA2, active compounds read low 1.02 | S. cerevisiae deletion strains, locus YOR069W, strain VPS5, active compounds read low 1.02 | S. cerevisiae deletion strains, locus YOR070C, strain gyp1, active compounds read low 0.989 | S. cerevisiae deletion strains, locus YOR080W, strain dia2, active compounds read low 0.99 | S. cerevisiae deletion strains, locus YOR083W, strain WHI5 (second series), active compounds read low 1.02 | S. cerevisiae deletion strains, locus YOR083W, strain WHI5, active compounds read low 0.982 | S. cerevisiae deletion strains, locus YOR106W, strain vam3, active compounds read low 0.999 | S. cerevisiae deletion strains, locus YOR136W, strain idh2, active compounds read low 0.982 | S. cerevisiae deletion strains, locus YOR144C, strain elg1, active compounds read low 0.992 | S. cerevisiae deletion strains, locus YOR184W, strain ser1, active compounds read low 0.994 | S. cerevisiae deletion strains, locus YOR231W, strain MKK1, active compounds read low 0.99 | S. cerevisiae deletion strains, locus YOR265W, strain rbl2, active compounds read low 0.974 | S. cerevisiae deletion strains, locus YOR270C, strain vph1, active compounds read low 1 | S. cerevisiae deletion strains, locus YOR290C, strain snf2, active compounds read low 0.996 | S. cerevisiae deletion strains, locus YOR316C, strain cot1, active compounds read low 0.985 | S. cerevisiae deletion strains, locus YPL051W, strain arl3, active compounds read low 1 | S. cerevisiae deletion strains, locus YPL055C, strain LGE1, active compounds read low 0.991 | S. cerevisiae deletion strains, locus YPL078C, strain atp4, active compounds read low 0.982 | S. cerevisiae deletion strains, locus YPL106C, strain sse1, active compounds read low 0.956 | S. cerevisiae deletion strains, locus YPL240C, strain hsp82, active compounds read low 0.99 | S. cerevisiae deletion strains, locus YPL241C, strain CIN2, active compounds read low 1 | S. cerevisiae deletion strains, locus YPL256C, strain CLN2, active compounds read low 0.968 | S. cerevisiae deletion strains, locus YPR119W, strain clb2, active compounds read low 0.988 | S. cerevisiae deletion strains, locus YPR141C, strain kar3, active compounds read low 0.995 | S. cerevisiae deletion strains, locus YPR163C, strain tif3, active compounds read low 0.993 | S. cerevisiae deletion strains, locus YPR167C, strain met16, active compounds read low 0.98 | S. cerevisiae deletion strains, strain wtn01, active compounds read low 0.987 | S. cerevisiae strains, strain wild type, active compounds read low 1.02
